# In the supplement of paper PMC3334620:
# The full ranking holds about 33,000 sequences; the median of “E-score (-0.5 to 0.5)” is about -0.012, and the highest 2% start at about 0.29. Shown is part of a subset that was picked to be rich in the highest values.
# Target: T1, Ybr033w (UniProt P38073)
# T1 sequence: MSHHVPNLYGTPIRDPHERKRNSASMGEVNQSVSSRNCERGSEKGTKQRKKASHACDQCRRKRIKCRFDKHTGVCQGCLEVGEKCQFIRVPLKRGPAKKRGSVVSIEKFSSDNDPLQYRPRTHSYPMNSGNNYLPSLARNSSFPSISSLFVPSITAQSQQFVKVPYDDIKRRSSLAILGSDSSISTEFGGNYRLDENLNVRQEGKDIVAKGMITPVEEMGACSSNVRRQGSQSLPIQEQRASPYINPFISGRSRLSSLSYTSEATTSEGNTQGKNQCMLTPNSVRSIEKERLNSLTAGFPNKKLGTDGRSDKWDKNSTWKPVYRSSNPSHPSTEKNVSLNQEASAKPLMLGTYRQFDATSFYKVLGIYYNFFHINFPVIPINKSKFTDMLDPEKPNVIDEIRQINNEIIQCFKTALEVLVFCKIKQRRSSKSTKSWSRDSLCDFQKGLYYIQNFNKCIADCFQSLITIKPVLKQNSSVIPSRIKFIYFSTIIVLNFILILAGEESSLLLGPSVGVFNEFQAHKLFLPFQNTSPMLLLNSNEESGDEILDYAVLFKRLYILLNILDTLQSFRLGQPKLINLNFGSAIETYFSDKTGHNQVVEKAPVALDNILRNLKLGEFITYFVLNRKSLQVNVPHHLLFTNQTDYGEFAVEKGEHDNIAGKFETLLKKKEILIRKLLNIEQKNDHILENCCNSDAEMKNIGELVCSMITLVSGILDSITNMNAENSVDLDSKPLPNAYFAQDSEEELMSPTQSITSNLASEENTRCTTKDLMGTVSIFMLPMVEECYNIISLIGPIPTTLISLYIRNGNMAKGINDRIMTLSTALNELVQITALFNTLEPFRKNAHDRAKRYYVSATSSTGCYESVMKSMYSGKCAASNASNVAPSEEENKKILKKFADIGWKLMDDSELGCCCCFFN
# Assay: PBM E-score (8-mer binding enrichment) (E-score (-0.5 to 0.5)); higher = stronger / more preferred TF binding
# Conditions: protein concentration: 200 nM; construct: GST-full length
# How it was run: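 PURExpress in vitro transcription/translation supplied GST-tagged yeast transcription factors, either full-length or DNA-binding domain. Applied at about 100-200 nM to universal all-10-mer Agilent arrays double-stranded by primer extension, the bound protein was detected with fluorescent anti-GST. E-scores, modified Wilcoxon-Mann-Whitney statistics, were given by the Universal PBM Analysis Suite to ungapped eight-base words pooled with their reverse complements after masliner normalisation.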
row,Sequence,PBM E-score
1,ATAATGAT,0.203
2,CGATCAAC,-0.144
3,ATATAGGG,-0.00433
4,TTCCAGAA,0.294
5,AATGTGAC,0.0448
6,ATATTGAA,0.189
7,ACGAGGAC,-0.181
8,GACGTCAA,-0.013
9,AGATAAAA,0.286
10,ACAAATTA,0.328
11,AGGAACAT,0.399
12,AACGCGAT,0.0217
13,AATCTTTC,0.00719
14,AACTGCTT,0.0101
15,AAGTTGAG,0.0874
16,GATGTCAA,0.0645
17,CTATCAGA,-0.0376
18,AGTTGGAA,0.124
19,ATCTTTAC,0.203
20,CCAGAATA,0.0783
21,GAGACACC,-0.216
22,AAGCGACG,-0.285
23,CCCGGGAG,-0.0399
24,GAATCGCC,-0.138
25,GGGTCCTA,-0.279
26,AAATTCCA,0.258

row,Sequence,PBM E-score
1,AACTTGAT,0.333
2,GTTAACAA,0.0731
3,GTTGGCGA,-0.0105
4,CAGCAGAC,-0.106
5,ATACATAA,0.309
6,AGCTTAGA,-0.0294
7,CCTCGTAA,-0.0544
8,ATATATTC,0.326
9,GATTTCCC,0.0546
10,ATGATCCG,0.412
11,CAGGAACC,-0.122
12,AATGTGAT,0.15
13,AATAGGAT,0.295
14,TCATATAA,0.179
15,AAAAGACA,0.292
16,CCGACTCC,-0.185
17,ATTCTCCA,0.175
18,AGGATAAA,0.427
19,ATTAGATG,0.329
20,CTAATCCC,-0.0661
21,TAGGAATA,0.194
22,GAATCACC,0.136
23,GGGAACAC,0.0998
24,AACTCTGG,-0.0682
25,TATTAATA,0.101
26,TAAAGGTA,0.0512

row,Sequence,PBM E-score
1,AATAATTA,0.372
2,AGGGGAAA,0.0237
3,CCGCTAAA,-0.117
4,AGTAGTAT,0.185
5,AGAATAAA,0.312
6,ATTGGCTA,0.117
7,CATTACTC,0.11
8,GTTCAGCA,-0.0295
9,CAGGCTGA,-0.237
10,AAAAATAA,0.275
11,AAATTTCA,-0.0112
12,CCAATTAA,0.215
13,CGGAAATA,0.433
14,CAAACTGA,0.14
15,GAAAATCC,0.308
16,AAATTGTC,0.192
17,AAATTACG,0.111
18,GCTGAGGA,-0.194
19,CTAGTAAA,0.242
20,ATCTATTA,0.327
21,CATAATCC,0.0679
22,ACATAAGC,0.0339
23,AGGAATAA,0.364
24,ACTAACGG,-0.0153
25,CTTTTCGC,0.241
26,TCTTATAA,0.0725

row,Sequence,PBM E-score
1,AGTTGGAG,-0.0321
2,ACTGACGA,-0.0835
3,AGAATTAC,0.181
4,ATAACTGC,0.193
5,CCACCCTC,-0.0745
6,ATAATAAC,0.159
7,GAGCGTTA,0.113
8,AGGAATAG,0.134
9,CACTTTTA,0.0413
10,AAGTTATT,0.3
11,ATTTCCTG,0.3
12,GCTACGCC,-0.239
13,AAGCCATA,0.0179
14,CGGTGATA,0.178
15,TAATTATA,0.382
16,CTAAATTA,0.173
17,CAGTTGAA,0.00266
18,CTTAAATA,0.114
19,CTAAATGC,0.0943
20,CATTGTTA,-0.015
21,CGTGAACA,0.00947
22,ATAATAAA,0.366
23,AGTTATGA,0.0811
24,AATTACTA,0.234
25,CAGTAATA,0.317
26,CGCTTATC,-0.00322

row,Sequence,PBM E-score
1,ATTAAGCA,-0.0125
2,AACTAATA,0.298
3,AGTTATTG,0.223
4,CTAATCTC,-0.0112
5,AGCATAAA,0.141
6,AGATCTGA,-0.108
7,CTAGCGAG,-0.177
8,AAAAAATA,0.278
9,AATTTCGA,0.0715
10,ATTCCACC,0.208
11,ACAGTCGC,-0.136
12,ACATCGGG,-0.0939
13,GGGTAAGA,-0.154
14,AATCTCAA,0.0508
15,ATAAATCG,0.218
16,GTACGCTA,-0.178
17,AGGAATCG,0.116
18,AAGAAATT,0.281
19,TAATAATA,0.33
20,AAATGATG,0.248
21,ATCGAGCG,-0.089
22,AACAGGTG,-0.0949
23,ATTAAAAA,0.297
24,CTTAACAC,0.112
25,AAATAACT,0.294
26,AGAAATAG,0.227

row,Sequence,PBM E-score
1,ATATCAGA,0.289
2,CCTGCAAC,-0.034
3,TCTCTGCA,-0.162
4,ATAATTTC,0.314
5,ATGTGGCG,-0.018
6,ATAATATC,0.28
7,ATTGGTCG,-0.0127
8,GCGATACA,0.0586
9,AAAGTCTA,-0.00319
10,ATCAATTC,0.125
11,AAAATTAC,0.22
12,AACTTGAA,0.251
13,ATATATTA,0.306
14,AGGATTAT,0.306
15,AACACAAC,0.116
16,CTATTAAA,0.196
17,CCTATTCG,-0.149
18,GAATTAAC,0.249
19,GGCCATTA,0.0667
20,ATAGGTTC,0.143
21,AATATGAT,0.317
22,CGTTCTGC,0.0161
23,AACCACAT,0.00349
24,TATCCGCA,0.306
25,TAATCCGA,0.326
26,ATCGACAC,-0.0724

row,Sequence,PBM E-score
1,CGATTAAC,0.103
2,ATAGCTGG,-0.0109
3,AATCTACG,-0.0149
4,CATGATCC,0.0454
5,TTATTCAA,0.253
6,CGTATTAA,0.108
7,CCTTTCTC,-0.11
8,ATATTATA,0.227
9,CAATATTA,0.27
10,AATAGTGT,0.289
11,CCATTTGC,0.0186
12,AATTGTTC,0.339
13,GTAGATAA,0.333
14,ATAACAAT,0.165
15,AGGAAGAC,-0.214
16,GCAGCGTA,-0.106
17,ATTAAAAG,0.223
18,GTGCTGGA,-0.0549
19,AAAATATA,0.28
20,AGGAACAC,0.193
21,AGTACCGG,-0.182
22,AGATTATG,0.148
23,CCTTGGCC,-0.318
24,GATTAATC,0.435
25,GACATTCA,0.0222
26,AATGTAAT,0.272

row,Sequence,PBM E-score
1,AACATTTC,0.272
2,ACTATTAA,0.325
3,GGAACAAC,0.454
4,CCAAAAAA,0.332
5,GGAAATTA,0.264
6,CATTAATA,0.321
7,CAAAAATG,0.157
8,GACATTTA,-0.045
9,AATGCATG,0.0293
10,GTACAAAC,0.0352
11,ACGCAACG,0.0621
12,CAACGTTG,0.156
13,GAATTCAA,0.177
14,TTTTAAAA,0.073
15,AGTCCAGC,-0.114
16,GCCCATCA,-0.178
17,ACTATATA,0.309
18,GAATTGAC,0.00537
19,ACCAAAAC,0.0839
20,TCAATTAA,0.252
21,AAATTAGT,0.206
22,ATTTGTTA,0.185
23,GGTGCACC,-0.253
24,TACTAATA,0.185
25,CCTACTTC,-0.0544
26,TACTAGTA,0.377

row,Sequence,PBM E-score
1,ATGCTGCG,-0.15
2,GTGCGGTA,-0.0389
3,TAGTATCA,0.319
4,CAAGTTAG,0.0992
5,CTGAGCAA,-0.0556
6,AGTTTTTA,0.181
7,GATAAAGC,0.159
8,ATTCTCCG,0.305
9,AAACTTAA,0.259
10,ATCTGGGC,-0.0818
11,AAGTTAAG,-0.149
12,GATAGGAC,-0.188
13,TACGCCCA,0.0751
14,AGGAGACT,-0.0682
15,ATAGTAGC,0.16
16,AATTTCCG,0.325
17,AAGATTAA,0.289
18,CAATATAC,0.0977
19,ACAATATC,0.293
20,CGATTATC,0.07
21,AACGATGG,-0.0425
